# A collection of fitness landscapes (doi:10.1038/s41467-024-54723-y)
# Over roughly 18,000 sequences, “TetR repression strength (sort-seq, GFP reporter)” has its median near 0.23; the highest 2% begin near 0.68. Shown is part of a subset that was picked to be rich in the highest values.
# Target: TetR (class B, Tn10) (UniProt P04483)
# Assay: TetR repression strength (sort-seq, GFP reporter) (relative to tetO2 = 1); higher = stronger repression
# Settings: E. coli
# Procedure, shortened: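 In LB with 50 µg/mL chloramphenicol, E. coli SIG10-MAX holding a low-copy library with eight randomized operator positions between a constitutive promoter and sfGFP, plus constitutive TetR, grew for 5 h at 37 °C. FACS then sorted 10^6 cells into 13 fluorescence bins for Illumina sequencing of each bin. Repression strength equals the top bin index plus one less the read-weighted mean bin, normalized to the unaltered operator. Values from three independent transformations were averaged when reads were ≥30 in every replicate and the CV was ≤0.5.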
# TetR (class B, Tn10), sequence (P04483 whole entry): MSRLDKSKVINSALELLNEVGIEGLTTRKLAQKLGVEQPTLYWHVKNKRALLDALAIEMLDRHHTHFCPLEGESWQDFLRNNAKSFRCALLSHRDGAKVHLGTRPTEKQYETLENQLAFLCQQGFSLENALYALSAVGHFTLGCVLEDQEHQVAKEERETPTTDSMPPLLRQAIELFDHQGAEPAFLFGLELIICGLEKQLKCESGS
row,Sequence,TetR repression strength
1,TCCCTGCGAGTCGGTGAGA,0.245
2,TCCCTACGAGTCCTCGAGA,1.14
3,TCCCCTATAGTACAGGAGA,0.792
4,TCCCGTCGAGTTTGTGAGA,0.772
5,TCCCTGGTAGTGAGAGAGA,0.326
6,TCCCAGGCAGTTGAGGAGA,0.216
7,TCCCGGAAAGTCACAGAGA,0.108
8,TCCCTCGAAGTGATCGAGA,0.343
9,TCCCAAACAGTGACAGAGA,0.622
10,TCCCTGTTAGTTAGAGAGA,0.452
11,TCCCAATCAGTGAGTGAGA,0.701
12,TCCCTGTCAGTGATAGAGA,0.863
13,TCCCATCTAGTCAGGGAGA,0.305
14,TCCCTGTTAGTTGTCGAGA,0.341
15,TCCCTCAGAGTAAAGGAGA,0.218
16,TCCCTTAAAGTGCGCGAGA,0.292
17,TCCCTAGAAGTTATGGAGA,0.315
18,TCCCCAGGAGTCCGGGAGA,0.332
19,TCCCCTGGAGTCCTGGAGA,0.439
20,TCCCCTTCAGTGGAGGAGA,0.65
21,TCCCCTAGAGTGGGGGAGA,0.195
22,TCCCTATCAGTAACAGAGA,0.539
23,TCCCGCATAGTACGTGAGA,0.273

row,Sequence,TetR repression strength
1,TCCCGTCGAGTCAGGGAGA,0.367
2,TCCCAGTGAGTACCCGAGA,0.261
3,TCCCTTCTAGTATCGGAGA,0.317
4,TCCCGGTAAGTGAGAGAGA,0.502
5,TCCCGAAGAGTCTTAGAGA,0.279
6,TCCCAATCAGTGAGAGAGA,0.538
7,TCCCGGGCAGTCTGGGAGA,1.2
8,TCCCAGAGAGTAGCAGAGA,0.294
9,TCCCTCCTAGTGTGGGAGA,0.194
10,TCCCATCTAGTGTGTGAGA,0.253
11,TCCCTGGCAGTAGGGGAGA,0.185
12,TCCCGTCGAGTGAAAGAGA,0.69
13,TCCCGTCGAGTTAGTGAGA,0.366
14,TCCCGTGCAGTAAACGAGA,0.326
15,TCCCAATAAGTGATTGAGA,0.408
16,TCCCTACCAGTGGAAGAGA,1.24
17,TCCCATTGAGTGCTTGAGA,0.36
18,TCCCTATGAGTACGAGAGA,0.291
19,TCCCAATAAGTGTAAGAGA,0.21
20,TCCCTCTAAGTTGAGGAGA,0.0793
21,TCCCGCTTAGTCCTCGAGA,0.44
22,TCCCCTTGAGTGGACGAGA,0.325
23,TCCCAGCGAGTGCAAGAGA,0.364

row,Sequence,TetR repression strength
1,TCCCTAGGAGTACGCGAGA,0.226
2,TCCCGAGCAGTGAGTGAGA,0.507
3,TCCCTAGGAGTGCTGGAGA,0.382
4,TCCCTATCAGTAATAGAGA,0.878
5,TCCCGGCCAGTTCGTGAGA,0.197
6,TCCCAGAAAGTGGCGGAGA,0.316
7,TCCCGCGAAGTGAGCGAGA,0.248
8,TCCCGCCAAGTCCCGGAGA,1.1
9,TCCCAATCAGTGATAGAGA,0.785
10,TCCCTTCTAGTTAAGGAGA,0.283
11,TCCCTGGGAGTGTGTGAGA,0.182
12,TCCCTTCAAGTGTCAGAGA,0.303
13,TCCCTCTCAGTGCCAGAGA,0.585
14,TCCCTAATAGTGATAGAGA,0.614
15,TCCCTGGTAGTTAGAGAGA,0.821
16,TCCCACTCAGTGAGGGAGA,0.255
17,TCCCGGGGAGTTATCGAGA,0.161
18,TCCCGTTGAGTCGGCGAGA,0.157
19,TCCCGCTGAGTCCGGGAGA,0.401
20,TCCCATCCAGTGATAGAGA,0.626
21,TCCCTCTCAGTGCTTGAGA,0.661
22,TCCCGCACAGTTATAGAGA,0.275
23,TCCCCTTGAGTTTGTGAGA,0.323

row,Sequence,TetR repression strength
1,TCCCTAGTAGTGATAGAGA,0.533
2,TCCCGGCTAGTTAGCGAGA,0.485
3,TCCCATCTAGTGCGTGAGA,0.708
4,TCCCGCTGAGTGTCAGAGA,1.09
5,TCCCCAGCAGTGATGGAGA,0.2
6,TCCCTGCGAGTGGTGGAGA,0.112
7,TCCCACTTAGTGACAGAGA,0.396
8,TCCCCGACAGTGACTGAGA,0.207
9,TCCCTATAAGTGATAGAGA,0.994
10,TCCCCTGGAGTCGTGGAGA,0.258
11,TCCCTCGAAGTGGGGGAGA,0.0994
12,TCCCATAGAGTATGGGAGA,0.0311
13,TCCCTTTTAGTGAATGAGA,0.889
14,TCCCCATTAGTAGTCGAGA,1.01
15,TCCCGGTAAGTATTCGAGA,0.175
16,TCCCGGGAAGTTACGGAGA,0.707
17,TCCCTGTGAGTTCGAGAGA,0.719
18,TCCCTGTTAGTTGTAGAGA,0.271
19,TCCCGTGGAGTTGACGAGA,0.0573
20,TCCCCCATAGTGCCAGAGA,0.453
21,TCCCTATCAGTTCGTGAGA,0.423
22,TCCCACTCAGTTAGGGAGA,0.268
23,TCCCGGTCAGTCACCGAGA,0.669

row,Sequence,TetR repression strength
1,TCCCTATCAGTGGGCGAGA,0.541
2,TCCCTGGCAGTTTTTGAGA,0.196
3,TCCCCTATAGTGGTGGAGA,0.201
4,TCCCAGGGAGTTTTAGAGA,0.305
5,TCCCAATCAGTGGTAGAGA,0.521
6,TCCCATGTAGTCCTGGAGA,0.341
7,TCCCAGTGAGTTGCCGAGA,0.212
8,TCCCTTGAAGTCATTGAGA,1.05
9,TCCCGGTGAGTATCAGAGA,0.188
10,TCCCTTCCAGTTACCGAGA,0.351
11,TCCCTACCAGTGATTGAGA,0.511
12,TCCCCTCGAGTGATTGAGA,0.244
13,TCCCCAGCAGTGATTGAGA,1.1
14,TCCCTCGTAGTGGATGAGA,0.206
15,TCCCATTGAGTTCGAGAGA,0.29
16,TCCCGATAAGTGGCCGAGA,0.171
17,TCCCTTCTAGTCCTCGAGA,0.421
18,TCCCTATCAGTGATCGAGA,0.868
19,TCCCCGTAAGTTCCTGAGA,0.231
20,TCCCCGGGAGTGGGCGAGA,0.993
21,TCCCCTGGAGTAGGCGAGA,0.0907
22,TCCCTTTAAGTAATAGAGA,0.44
23,TCCCTGTTAGTTTGAGAGA,0.856

row,Sequence,TetR repression strength
1,TCCCTATCAGTTACCGAGA,0.663
2,TCCCGTCAAGTAGCCGAGA,1.02
3,TCCCCGTAAGTGCAGGAGA,0.21
4,TCCCTTTGAGTAAGTGAGA,1.15
5,TCCCGTAAAGTTCCGGAGA,0.38
6,TCCCTCCCAGTCTAGGAGA,0.263
7,TCCCCTTGAGTGTAAGAGA,0.558
8,TCCCCTTAAGTCGAGGAGA,0.157
9,TCCCCCGAAGTTAAGGAGA,0.155
10,TCCCTAGGAGTAACGGAGA,0.183
11,TCCCCTCAAGTTAGGGAGA,0.304
12,TCCCTTGAAGTTACCGAGA,0.844
13,TCCCCTTGAGTTACCGAGA,0.307
14,TCCCCCAGAGTCGACGAGA,0.84
15,TCCCGGTAAGTAGGAGAGA,0.229
16,TCCCTGAGAGTGCTGGAGA,0.564
17,TCCCGGACAGTGAGAGAGA,0.246
18,TCCCCATCAGTTCATGAGA,0.401
19,TCCCGTATAGTCTGGGAGA,0.198
20,TCCCGGAAAGTGACCGAGA,0.203
21,TCCCTATTAGTCCCAGAGA,0.32
22,TCCCTCGGAGTGCTTGAGA,0.224
